Experimental data as given in ChEMBL document CHEMBL3988442, “University of Dundee, Small-Polar-MMV Screening Library” (2021).
For some assays here: Measured potencies and affinities stand elsewhere.

What was measured:
Design in all cases: scale not given: direction of the effect not stated beside the values
[1] = target: Protein translocase subunit SecA (Escherichia coli (strain K12)) (UniProt P10408); test: Assay to Identify E. coli SecA ATPase Inhibitors; assay type: functional; settings: 30 µM
Sequence of Protein translocase subunit SecA (Escherichia coli (strain K12)) (P10408 whole entry): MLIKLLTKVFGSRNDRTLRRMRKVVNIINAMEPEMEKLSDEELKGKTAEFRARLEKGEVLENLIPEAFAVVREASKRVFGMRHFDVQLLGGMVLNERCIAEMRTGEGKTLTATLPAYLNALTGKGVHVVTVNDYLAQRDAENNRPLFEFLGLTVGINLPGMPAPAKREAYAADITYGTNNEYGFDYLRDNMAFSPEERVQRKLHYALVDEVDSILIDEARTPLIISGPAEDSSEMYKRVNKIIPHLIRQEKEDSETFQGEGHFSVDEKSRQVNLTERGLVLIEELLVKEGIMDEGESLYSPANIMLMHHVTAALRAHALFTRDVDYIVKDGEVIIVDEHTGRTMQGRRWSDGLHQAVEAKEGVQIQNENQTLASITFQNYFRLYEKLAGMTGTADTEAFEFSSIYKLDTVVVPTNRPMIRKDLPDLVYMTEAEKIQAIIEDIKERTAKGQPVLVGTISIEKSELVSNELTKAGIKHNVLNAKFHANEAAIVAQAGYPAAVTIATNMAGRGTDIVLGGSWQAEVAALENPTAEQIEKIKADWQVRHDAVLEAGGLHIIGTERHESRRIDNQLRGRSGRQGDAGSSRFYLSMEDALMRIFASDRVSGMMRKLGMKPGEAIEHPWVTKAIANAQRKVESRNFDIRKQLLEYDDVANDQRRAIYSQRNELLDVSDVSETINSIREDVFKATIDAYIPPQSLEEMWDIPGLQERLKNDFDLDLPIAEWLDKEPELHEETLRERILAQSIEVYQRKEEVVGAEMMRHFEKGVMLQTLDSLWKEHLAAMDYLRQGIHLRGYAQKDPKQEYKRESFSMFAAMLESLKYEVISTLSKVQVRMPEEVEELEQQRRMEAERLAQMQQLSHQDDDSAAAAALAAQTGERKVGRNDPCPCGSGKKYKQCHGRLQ

[2] = target: T1, Ubiquitin-activating enzyme e1, putative (Leishmania donovani (strain BPK282A1)) (UniProt E9BSI1); test: Leishmania donovani Ubiquitin Activating Enzyme (LdE1); assay type: functional; settings: 30 µM
T1 sequence (whole entry): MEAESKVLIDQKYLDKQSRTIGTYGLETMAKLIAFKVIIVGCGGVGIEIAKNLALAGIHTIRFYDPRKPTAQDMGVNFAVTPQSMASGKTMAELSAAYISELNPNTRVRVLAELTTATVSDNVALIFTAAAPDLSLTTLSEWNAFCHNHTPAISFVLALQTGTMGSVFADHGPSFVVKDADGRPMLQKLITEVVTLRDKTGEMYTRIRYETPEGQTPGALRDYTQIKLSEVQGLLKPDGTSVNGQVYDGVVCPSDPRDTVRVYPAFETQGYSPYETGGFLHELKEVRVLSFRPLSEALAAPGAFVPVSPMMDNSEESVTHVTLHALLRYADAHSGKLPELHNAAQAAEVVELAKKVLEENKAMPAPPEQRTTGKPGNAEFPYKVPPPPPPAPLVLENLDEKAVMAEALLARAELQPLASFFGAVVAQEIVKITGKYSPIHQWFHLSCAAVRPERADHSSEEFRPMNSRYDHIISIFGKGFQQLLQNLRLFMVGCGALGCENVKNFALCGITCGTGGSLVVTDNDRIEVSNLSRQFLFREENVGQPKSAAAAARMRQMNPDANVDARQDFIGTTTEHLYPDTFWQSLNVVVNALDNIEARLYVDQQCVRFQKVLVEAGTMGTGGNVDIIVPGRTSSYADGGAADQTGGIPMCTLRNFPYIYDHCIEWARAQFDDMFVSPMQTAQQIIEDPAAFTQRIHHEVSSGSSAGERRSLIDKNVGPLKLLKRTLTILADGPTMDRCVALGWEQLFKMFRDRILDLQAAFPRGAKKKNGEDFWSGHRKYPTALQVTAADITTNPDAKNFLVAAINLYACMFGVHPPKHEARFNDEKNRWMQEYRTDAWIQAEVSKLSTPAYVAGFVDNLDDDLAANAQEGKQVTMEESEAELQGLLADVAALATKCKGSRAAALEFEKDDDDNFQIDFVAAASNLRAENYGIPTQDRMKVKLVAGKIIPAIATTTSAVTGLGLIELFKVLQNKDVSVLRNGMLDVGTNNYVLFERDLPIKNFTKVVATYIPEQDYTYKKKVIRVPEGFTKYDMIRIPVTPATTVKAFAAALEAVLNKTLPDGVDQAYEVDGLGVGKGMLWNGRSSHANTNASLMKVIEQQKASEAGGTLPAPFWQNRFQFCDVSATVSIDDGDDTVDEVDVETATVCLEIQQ

[3] = target: AMP-activated protein kinase, AMPK (Homo sapiens) (UniProt P54646+O43741+P54619+Q9UGJ0+Q9Y478+Q13131+Q9UGI9); test: AMP-dependent Kinase enzyme assay. An in vitro enzyme assay that detects ADP turnover that is directly proportional to AMPK activity. This uses naive AMPK that is activated during the assay with MK-8722; assay type: functional; settings: 30 µM
[4] = target: Sialic acid-binding Ig-like lectin 9 (Homo sapiens) (UniProt Q9Y336); test: Hs-Siglec9 ALPHAscreen SOP 20170721; settings: 10 µM
Sequence of Sialic acid-binding Ig-like lectin 9 (Homo sapiens) (Q9Y336 whole entry): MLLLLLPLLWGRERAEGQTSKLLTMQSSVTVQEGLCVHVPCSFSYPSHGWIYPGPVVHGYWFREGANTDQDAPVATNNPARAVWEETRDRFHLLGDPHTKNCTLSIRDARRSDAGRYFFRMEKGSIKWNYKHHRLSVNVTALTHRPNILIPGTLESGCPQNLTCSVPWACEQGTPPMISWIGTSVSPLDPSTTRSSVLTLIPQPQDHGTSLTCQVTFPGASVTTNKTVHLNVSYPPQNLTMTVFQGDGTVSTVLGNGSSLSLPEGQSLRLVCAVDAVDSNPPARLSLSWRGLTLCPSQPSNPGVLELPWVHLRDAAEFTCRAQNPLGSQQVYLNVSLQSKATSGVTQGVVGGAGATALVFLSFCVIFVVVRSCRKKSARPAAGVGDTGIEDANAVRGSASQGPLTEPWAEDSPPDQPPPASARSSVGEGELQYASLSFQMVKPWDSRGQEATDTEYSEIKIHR

[5] = tested on: Trypanosoma cruzi; test: Trypanosoma cruzi phosphomannomutase and mannose-1-phosphate guanylyltransferase assay; assay type: functional; settings: 10 µM
[6] = target: T2, Arginase-2, mitochondrial (Homo sapiens) (UniProt P78540); test: in vitro enzyme assay to detect the production of urea directly proportional to the activity of Arginase II; assay type: functional; settings: 33.3 µM; note: in the data most compounds retested in dose-response had high values
T2 sequence (whole entry): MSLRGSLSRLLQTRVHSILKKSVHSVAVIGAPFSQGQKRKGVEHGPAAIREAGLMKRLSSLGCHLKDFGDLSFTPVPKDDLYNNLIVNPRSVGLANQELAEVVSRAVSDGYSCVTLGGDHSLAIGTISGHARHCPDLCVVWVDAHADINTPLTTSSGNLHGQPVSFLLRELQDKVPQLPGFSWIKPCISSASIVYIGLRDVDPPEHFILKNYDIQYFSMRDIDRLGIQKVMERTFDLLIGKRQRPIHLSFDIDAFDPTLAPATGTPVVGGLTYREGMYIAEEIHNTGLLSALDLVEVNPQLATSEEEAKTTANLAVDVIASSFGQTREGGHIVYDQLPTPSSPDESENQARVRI

[7] = target: T3, Proteasome subunit beta (Trypanosoma cruzi) (UniProt O96673); test: Trypanosoma cruzi proteasome chymotrypsin-like activity (TcProtChymo) assay.; note: in the data most compounds retested in dose-response had high values; assay type: functional; settings: 9.37 µM
T3 sequence (whole entry): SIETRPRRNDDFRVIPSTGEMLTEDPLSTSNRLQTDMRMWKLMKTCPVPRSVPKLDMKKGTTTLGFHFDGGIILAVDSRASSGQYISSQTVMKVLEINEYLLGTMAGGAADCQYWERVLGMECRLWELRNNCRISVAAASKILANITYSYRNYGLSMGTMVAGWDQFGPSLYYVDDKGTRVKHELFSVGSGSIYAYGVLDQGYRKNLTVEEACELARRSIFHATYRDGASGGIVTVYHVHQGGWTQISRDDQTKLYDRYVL

[8] = organism: Homo sapiens; test: To identify inhibition of the IFN signalling (Jak-Stat) pathway via expression of an eGFP reporter gene under the control of an IFN-stimulated response element (ISRE) containing MxA promoter.; assay type: functional; settings: 30 µM
[9] = target: T4, Tyrosyl-tRNA synthetase, putative (Trypanosoma cruzi (strain CL Brener)) (UniProt Q4DSP6); test: Trypanosoma cruzi tyrosyl tRNA synthetase (TcYRS) _High Tyrosine SOP; assay type: functional; settings: 30 µM; note: in the data most compounds retested in dose-response had high values
T4 sequence (whole entry): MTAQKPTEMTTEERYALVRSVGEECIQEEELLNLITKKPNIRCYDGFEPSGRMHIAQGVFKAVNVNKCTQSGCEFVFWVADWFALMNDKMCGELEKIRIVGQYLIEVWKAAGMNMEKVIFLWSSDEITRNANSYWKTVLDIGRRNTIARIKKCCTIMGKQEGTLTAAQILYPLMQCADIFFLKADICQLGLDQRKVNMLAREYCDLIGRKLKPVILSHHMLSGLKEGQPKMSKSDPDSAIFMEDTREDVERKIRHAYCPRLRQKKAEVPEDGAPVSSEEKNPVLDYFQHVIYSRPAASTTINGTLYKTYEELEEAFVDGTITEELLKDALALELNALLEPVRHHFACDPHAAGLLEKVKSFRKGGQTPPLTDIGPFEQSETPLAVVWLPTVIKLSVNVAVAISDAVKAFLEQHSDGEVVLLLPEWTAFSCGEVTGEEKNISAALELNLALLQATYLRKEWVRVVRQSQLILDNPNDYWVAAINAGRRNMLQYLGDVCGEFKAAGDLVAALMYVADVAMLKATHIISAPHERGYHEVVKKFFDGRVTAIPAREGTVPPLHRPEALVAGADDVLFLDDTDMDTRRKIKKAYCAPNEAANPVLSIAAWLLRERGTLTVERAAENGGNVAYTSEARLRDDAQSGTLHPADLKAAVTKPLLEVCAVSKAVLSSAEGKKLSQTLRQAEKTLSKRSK

[10] = target: T4, Tyrosyl-tRNA synthetase, putative (Trypanosoma cruzi (strain CL Brener)); test: Trypanosoma cruzi tyrosyl tRNA synthetase (TcYRS) SOP; assay type: functional; settings: 30 µM
[11] = target: Chromo domain-containing protein 1 (Saccharomyces cerevisiae (strain ATCC 204508 / S288c) (Baker's yeast)) (UniProt P32657); test: ScCHD-1 Enzyme Inhibition Assay; assay type: functional; settings: 30 µM; note: in the data most compounds retested in dose-response had high values
Sequence of Chromo domain-containing protein 1 (Saccharomyces cerevisiae (strain ATCC 204508 / S288c) (Baker's yeast)) (P32657 whole entry, the tested form may be a part): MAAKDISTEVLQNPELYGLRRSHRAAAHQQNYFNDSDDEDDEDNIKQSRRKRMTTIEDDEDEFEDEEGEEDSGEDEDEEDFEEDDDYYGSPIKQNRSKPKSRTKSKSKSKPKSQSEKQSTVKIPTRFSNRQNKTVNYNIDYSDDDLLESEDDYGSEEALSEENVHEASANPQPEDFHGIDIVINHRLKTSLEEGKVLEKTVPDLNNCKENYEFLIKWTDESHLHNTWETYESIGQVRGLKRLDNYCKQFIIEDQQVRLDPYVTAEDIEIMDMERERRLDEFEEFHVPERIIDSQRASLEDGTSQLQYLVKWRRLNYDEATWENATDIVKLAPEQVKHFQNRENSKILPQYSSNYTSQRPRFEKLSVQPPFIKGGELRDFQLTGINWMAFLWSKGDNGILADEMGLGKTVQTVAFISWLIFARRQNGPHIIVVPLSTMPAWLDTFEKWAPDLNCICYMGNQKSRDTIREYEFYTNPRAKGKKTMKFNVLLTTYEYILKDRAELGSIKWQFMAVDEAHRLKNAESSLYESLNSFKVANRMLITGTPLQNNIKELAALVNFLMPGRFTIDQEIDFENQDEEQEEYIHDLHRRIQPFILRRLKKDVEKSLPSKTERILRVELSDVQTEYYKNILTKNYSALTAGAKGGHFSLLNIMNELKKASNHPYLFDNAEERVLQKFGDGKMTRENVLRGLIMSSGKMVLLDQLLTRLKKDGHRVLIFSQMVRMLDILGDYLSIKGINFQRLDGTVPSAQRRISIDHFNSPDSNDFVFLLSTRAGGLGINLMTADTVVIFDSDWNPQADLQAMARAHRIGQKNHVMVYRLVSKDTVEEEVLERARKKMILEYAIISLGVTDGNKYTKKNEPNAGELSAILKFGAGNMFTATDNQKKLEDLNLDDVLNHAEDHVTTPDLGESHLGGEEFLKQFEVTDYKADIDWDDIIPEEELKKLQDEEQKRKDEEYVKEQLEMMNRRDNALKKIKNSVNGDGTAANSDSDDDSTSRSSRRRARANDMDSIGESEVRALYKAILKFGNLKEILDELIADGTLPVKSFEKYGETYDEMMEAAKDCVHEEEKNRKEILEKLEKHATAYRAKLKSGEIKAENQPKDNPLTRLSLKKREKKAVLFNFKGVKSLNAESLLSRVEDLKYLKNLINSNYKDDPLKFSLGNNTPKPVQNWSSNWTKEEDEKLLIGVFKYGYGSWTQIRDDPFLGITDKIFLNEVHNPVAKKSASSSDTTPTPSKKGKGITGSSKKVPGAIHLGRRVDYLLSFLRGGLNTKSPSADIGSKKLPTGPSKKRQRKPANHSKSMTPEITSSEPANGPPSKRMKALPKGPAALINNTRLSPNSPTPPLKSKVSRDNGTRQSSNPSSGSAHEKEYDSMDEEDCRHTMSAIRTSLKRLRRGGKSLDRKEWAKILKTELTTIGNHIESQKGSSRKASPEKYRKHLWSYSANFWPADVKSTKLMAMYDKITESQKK

SMILES | Percent Effect [1] [%] | Percent Effect [2] [%] | Percent Effect [3] [%] | Percent Effect [4] [%] | Percent Effect [5] [%] | Percent Effect [6] [%] | Percent Effect [7] [%] | Percent Effect [8] [%] | Percent Effect [9] [%] | Percent Effect [10] [%] | Percent Effect [11] [%]
CC(CN1CCOCC1)NCc1nncn1C1CCCCC1 (stereo not given) | -2.55 | 1.39 | -4.5 | -12 | -5.54 | 3.09 | 9.65 | -2.46 | 6.32 | 5.13 | -1.99
COCC(=O)N1CCCn2c(CN3CCCCC3)nnc2C1 | -0.412 | 11 | 1.87 | 4.92 | -5.95 | -2.4 | 22.7 | 24 | 7.29 | 11.1 | -5.31
c1cnc(N2CCC3(CCN(Cc4ccncc4)CC3)CC2)nc1 | -0.982 | 0 | 7.11 | 7.41 | -2.25 | -4.14 | 13.1 | -0.931 | 1.08 | 5.13 | 13
COc1ccc(CN2C[C@@H](OCc3csc(C)n3)[C@H]3COC[C@H]32)cc1 | -4.6 | 2.74 | -10.5 | 0.865 | -2.78 | -0.399 | 2.65 | -6.15 | 2.08 | 8.64 | -3.52
Cn1cc(CCNC(=O)NC2CCS(=O)(=O)C2)cn1 (stereo not given) | -5.97 | -1.39 | -3.17 | -1.6 | -4.57 | -0.442 | 11.8 | -0.804 | 0 | 5.13 | -1.44
CCCc1n[nH]c(C2CN(Cc3nnc(C4CC4)o3)CCO2)n1 (stereo not given) | -3.64 | 5.06 | -4.65 | 2.18 | 4.25 | -1.9 | -0.409 | 3.77 | 3.45 | 8.86 | -0.679
O=C1OCCN1CCOc1nc(-c2ccccc2Cl)no1 | -6.78 | 16.4 | -3.77 | 15.8 | 4.7 | 8.64 | 12.1 | 7.15 | 5.38 | 12.5 | -6.2
COC(=O)c1sccc1S(=O)(=O)NCC1(O)CCOc2ccccc21 (stereo not given) | -3.54 | 0 | 5.9 | -3.21 | -3.72 | 1.82 | 1.77 | 4.11 | 0 | 7.5 | -4.1
CC1CN=C(N2CCN(C(=O)Nc3nc(-c4ccccc4)ns3)CC2)S1 (stereo not given) | -9.42 | -5.41 | 7.75 | -5.9 | -2.25 | -3.23 | 3.35 | 38.4 | -2.15 | -6.17 | -0.289
c1cc(CN2CCN(Cc3cscn3)CC2)cs1 | -1.31 | 10.4 | 3.68 | -2.63 | -2.25 | 4 | 2.67 | 29.1 | 2.86 | 2.35 | -6.18
